Shown are actives, neighbours in structure and some others; about 4.5% of the full set was active somewhere.
ZTA counter: counter-screen for EBNA-1 inhibitors: inhibitors of Epstein-Barr virus ZTA; 320,000 compounds, 0.15% hits; ZTA-DNA binding, fluorescence polarization; inhibition, % at 11 µM; in the data active means inhibition above about 33%
Target sequence (P03206 whole entry, looked up): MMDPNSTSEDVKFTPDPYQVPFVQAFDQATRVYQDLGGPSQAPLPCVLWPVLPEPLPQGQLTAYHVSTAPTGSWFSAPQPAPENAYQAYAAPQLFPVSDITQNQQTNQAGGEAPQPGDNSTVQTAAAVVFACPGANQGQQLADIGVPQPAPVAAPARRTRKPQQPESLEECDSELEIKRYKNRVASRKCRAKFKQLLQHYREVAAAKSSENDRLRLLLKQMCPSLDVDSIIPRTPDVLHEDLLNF
GRIN3A LBD mod: binders of NR3A ligand-binding domain, primary screen, biophysical, differential scanning fluorimetry, uHTS | Glutamate receptor ionotropic, NMDA 3A (GRIN3A) ligand-binding domain | NR3A LBD differential scanning fluorimetry, Tm shift; 0% = protein alone, 100% = glycine-bound protein | Tm shift relative to glycine control, % at 25 µM | 340,000 compounds, 2.5% hits | AID 1259313, 2017;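 active means melting temperature shift of at least 10% of the positive control shift, at one fixed dose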
EBNA-1 inhibitor: EBNA-1 DNA-binding inhibitors, primary screen, biochemical, fluorescence polarization. inhibition, % at 14.8 µM. 300,000 compounds, 0.34% hits; in the data active means inhibition above about 28%
TPT1 inhibitor: Candida albicans TPT1 enzyme inhibitors, primary screen, biochemical, fluorescence polarization; inhibition, % at 5 µM; 300,000 compounds, 0.81% hits; recombinant caTPT1, FP RNA substrate dephosphorylation;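 active means inhibition above the mean of all tested compounds plus 3 SD, set per screening campaign, cut at about 24% in these data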;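 further: plate controls were DMSO alone for no effect and ferristatin control at 100 nM for full effect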
Rpn11 inh: Rpn11 (PSMD14) deubiquitinase inhibitors, primary screen, biochemical, fluorescence polarization, uHTS; 26S proteasome non-ATPase regulatory subunit 14 (Homo sapiens), O00487; human 26S proteasome, Ub4-pepOG fluorescence polarization; 20S core pre-blocked with epoxomicin; inhibition, % at 20 µM; 360,000 compounds, 0.59% hits; AID 588493, 2011;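 active means inhibition at 20 µM, scaled to each plate's controls, above about 33%, limit read from the data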
dFosB act-1: activators of delta FosB homodimer, primary screen, biochemical, fluorescence polarization, TAMRA-CDK5 oligo, single point; AID 493131, 2011; activation, % at 25 µM; purified delta FosB; percent of positive-control signal above neutral wells; 340,000 compounds, 0.99% hits;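 active means mean activation above about 17%, with every replicate also reaching it, limit read from the data, passing the limit was not always enough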
EBNA-1 confirm: EBNA-1 DNA-binding inhibitors, retest, confirmation, biochemical, fluorescence polarization, triplicate; shares compounds with EBNA-1 inhibitor; Recombinant EBNA-1 DBD, Cy5-DNA fluorescence polarization; inhibition, % at 14.8 µM; 830 compounds, 35% hits; AID 2292, 2010;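 active means mean inhibition across replicates above a set limit taken from the earlier primary screen, cut at about 28% in these data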;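 further: plate controls were EBNA-1 protein with DMSO for no effect and wells lacking EBNA-1 for full effect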
ZTA DNA inh trip: EBV Zta DNA binding inhibitors, counter-screen for EBNA-1 inhibitor project, biochemical, fluorescence polarization, triplicate | shares compounds with EBNA-1 inhibitor | Zta-ZRE DNA binding, Cy5 fluorescence polarization | inhibition, % at 11.1 µM | 830 tested, under 10 active | AID 2328, 2010;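 active means mean inhibition over triplicates above a set limit taken from the primary EBNA-1 screen, cut at about 37% in these data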;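 further: purified full length Zta protein with Cy5 labeled ZRE DNA probe; 0% = Zta with DMSO and 100% = wells lacking Zta protein; inhibitors lower polarization by freeing the labeled DNA probe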
TPT1 inh confirm: Candida albicans TPT1 inhibitors, confirmation, biochemical, fluorescence polarization, triplicate | shares compounds with TPT1 inhibitor | recombinant caTPT1, RNase T1 coupled | inhibition, % at 5 µM | 2,400 compounds, 74% hits | AID 2149, 2009;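 active means inhibition above the primary screen limit, the mean inhibition of all tested compounds plus 3 SD, cut at about 25% in these data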
RNase T1 counter: RNase T1 inhibitors, counter-screen for TPT1 inhibitor project, biochemical, fluorescence polarization | shares compounds with TPT1 inhibitor | RNase T1 cleavage, 1536-well | inhibition, % at 5 µM | 2,400 compounds, 83% hits | AID 2153, 2009;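 active means inhibition above the solvent-only control well mean plus 3 SD, limit set per screening run, cut at about 23% in these data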;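 further: plate controls were DMSO wells with enzyme for no effect and wells without RNase T1 for full effect; inhibitors block cleavage so intact labeled substrate keeps polarization high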
Target sequence (P00651 whole entry, looked up): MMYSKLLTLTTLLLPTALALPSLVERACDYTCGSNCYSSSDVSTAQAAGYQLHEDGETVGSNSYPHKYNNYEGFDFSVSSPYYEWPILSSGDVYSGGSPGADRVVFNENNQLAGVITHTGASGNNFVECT
dFosB act-2: activators of mouse delta FosB DNA binding, confirmation, biochemical, fluorescence polarization, TAMRA-CDK5 oligo, cherry-picked samples | activation, % at 24.9 µM | AID 588690, 2011 | shares compounds with dFosB act-1 | purified delta FosB; normalised: neutral wells 0, positive control 100 | 2,400 tested, under 10 active;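 active means highest replicate activation at or above 34% and every replicate reaching that threshold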;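 further: higher polarization means more probe DNA bound by delta FosB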
* hit, by the source's call; / = no result given.

SMILES	ZTA counter	GRIN3A LBD mod	EBNA-1 inhibitor	TPT1 inhibitor	Rpn11 inh	dFosB act-1	EBNA-1 confirm	ZTA DNA inh trip	TPT1 inh confirm	RNase T1 counter	others
NS(=O)(=O)c1ccc(S(=O)(=O)N2CCCC2)cc1	6.0	-2.5	10.8	-2.0	1.7	-4.2	/	/	/	/
CCOC(=O)[C@H]1[C@H]2COc3ccc(Cl)cc3[C@@H]2N2C(=O)CN(Cc3ccc(Cl)cc3)C(=O)[C@@]12C	-3.0	-12.0	/	/	-1.5	-9.2	/	/	/	/
CC(C)C[C@H]1CNC(=S)N1C[C@H]1CCCN1C[C@H](Cc1ccc(O)cc1)N1C[C@H](Cc2ccccc2)N(CCc2ccccc2)C1=S	/	/	/	/	-4.6	/	/	/	/	/
CCCCCCN1C=CC(=C/C=C(\C#N)C(=O)OCC)C=C1	-15.0	-0.8	0.0	175.9*	/	-10.2	/	/	193.3*	172.8*
CCOC(=O)C1(Cc2cccc(F)c2)CCN(Cc2nc(CC)[nH]c2C)CC1	8.0	-2.3	-12.2	87.2*	/	-12.7	/	/	102.1*	107.2*
NC(=O)CC(NC(=O)Cc1ccc(Br)cc1)c1ccc(NCC2CC2)c([N+](=O)[O-])c1 (stereo unspecified)	-8.2	-2.7	-6.1	13.9	23.2	-19.2	/	/	/	/
Cc1cccc(C(=O)Oc2ccccc2/C=N/Nc2ccc([N+](=O)[O-])cc2)c1	4.5	14.3*	34.4*	39.3*	23.2	-5.0	40.9*	0.5	39.0*	51.5*
Cc1nn(CC(=O)NCCCc2ccccc2)c(=O)c2cccn12	-20.1	-0.1	-3.9	0.2	2.5	-0.5	/	/	/	/
CCc1nnc(NC(=O)CSc2ccc(-c3nc4ccccc4[nH]3)cn2)s1	13.8	19.0*	58.3*	-3.8	-3.4	48.4*	53.4*	0.0	/	/	dFosB act-2=5.1
Cc1ccccc1OCc1nc(-c2ccc(NC(=O)c3ccc4c(c3)OCO4)cc2)no1	4.4	0.0	28.8*	-0.8	-1.0	19.3*	39.0*	25.1	/	/	dFosB act-2=0.2
COc1cc(OC)c(/C=C2\SC(=O)N(CC(=O)Nc3ccccc3F)C2=O)c(OC)c1	-4.9	0.1	95.8*	-3.0	1.9	23.4*	67.0*	-0.7	/	/	dFosB act-2=0.5
COc1ccc(NC(=O)CSc2nc3nc(C)cc(C)c3c(=O)[nH]2)cc1	27.8	-0.8	60.6*	25.0*	2.1	-9.2	-14.5	-6.9	5.9	8.1
COc1ccc(/C=C2\SC(=O)N(CC(=O)NNC(=O)c3ccccc3O)C2=O)cc1	-8.1	-2.9	54.5*	-2.7	-1.0	66.5*	6.8	7.9	/	/	dFosB act-2=2.5
COc1ccc2nc(SCC(=O)NC(C)(C)C)[nH]c2c1	2.9	1.6	2.9	2.1	3.5	-7.3	/	/	/	/
O=C(NNC(=S)NC(=O)c1ccccc1[N+](=O)[O-])c1ccccc1O	-10.9	-4.4	-11.7	0.2	-7.5	3.2	/	/	/	/

Compound activity as filed in PubChem BioAssay.
